Reference: ChEMBL document CHEMBL1157539, “Thousands of chemical starting points for antimalarial lead identification” (Nature, 2010)

How the values were obtained:
Type in all cases: functional
[1] = test system: Plasmodium falciparum; assay: GSK_TCMDC: Inhibition of Plasmodium falciparum 3D7 in whole red blood cells, using parasite LDH activity as an index of growth. Test compounds present at 2uM
[2] = test system: Plasmodium falciparum; assay: GSK_TCMDC: Inhibition of Plasmodium falciparum Dd2 in whole red blood cells, using parasite LDH activity as an index of growth. Test compounds present at 2uM
[3] = test system: HepG2; assay: GSK_TCMDC: Percent inhibition of human HepG2 cell line. Test compounds present at 10uM.

SMILES | Inhibition [1] [%] | Inhibition [2] [%] | Inhibition [3] [%]
CN(C)C(=S)N/N=C1/C(=O)Nc2ccc(OC(F)(F)F)cc21 | 93 | 52 | 36
CC(C)C(=O)Nc1c(F)cc(F)cc1CCc1ccc(O)cc1 | 90 | 91 | –
CCCc1cc(NCc2ccncc2)nc(Nc2ccc(F)cc2)n1 | 90 | 6 | 9
CCc1c(C)nc(-n2nc(C)cc2NC(=O)CC(c2ccccc2)c2ccccc2)[nH]c1=O | 97 | 98 | 41
Cc1nc2nc(N)nc(N)c2c(C)c1Cc1ccc(N)cc1.Cl | 97 | 0 | –
O=C(NC(CCCN1CCC2(CC1)OCc1ccccc12)c1ccc(Cl)c(Cl)c1)c1cc(C(F)(F)F)cc(C(F)(F)F)c1 (centres undefined) | 100 | 99 | 55
Cc1cccc(-c2c(C)nc(N)nc2N)c1 | 88 | 0 | –
C[C@@H](COc1ccccc1)NCC(O)c1ccc([N+](=O)[O-])c(OCc2ccccc2)c1 (some centres undefined) | 93 | 64 | 5
CC1CN(CC(O)Cn2c3ccc(Br)cc3c3cc(Br)ccc32)CC(C)O1 (centres undefined) | 100 | 100 | 0
COc1ccc(C(=O)N[C@@H](CC(C)C)C(=O)NC2CC[C@@H](C)N(C(=O)Nc3ccc(Cl)cc3)CC2=O)cc1OCCN1CCOCC1 (some centres undefined) | 96 | 91 | 5
COc1ccc(COc2cc(NCCCN)nc3ccccc23)cc1 | 100 | 5 | 3
CC1(C)N=C(N)N=C(N)N1c1cccc(C(F)(F)F)c1.Cl | 95 | 68 | 60
COc1cc(NC(=O)N2CCOC(CCN3CCC(c4ccccc4)CC3)(c3ccc(Cl)c(Cl)c3)C2)cc(OC)c1 (centres undefined) | 93 | 73 | 12
CC(=O)Nc1cccc(C(=O)Nc2cccc(-c3ccc(-c4nc5cccc(C)c5[nH]4)s3)c2)c1 | 99 | 26 | 75
O=[N+]([O-])c1ccc(C=NNc2nc3ccccc3[nH]2)cc1 | 100 | 98 | 11
CC(C)(C)OC(=O)NCc1ccc(Nc2nnc(-c3ccc(OCC(=O)NC[C@@H]4CC[C@H]5C[C@@H]4C5(C)C)c([N+](=O)[O-])c3)o2)cc1 | 94 | 52 | 29
Oc1ccccc1-c1nc2cccnc2n1CCc1cccc(C(F)(F)F)c1 | 93 | 36 | 4
CCN1CCN(CCNc2c3ccccc3nc3ccccc23)CC1.Cl | 93 | 8 | 45
O=C(NCCCCN1CCN(c2cccc3ccccc23)CC1)c1ccc(NC(=O)c2ccc(Cl)cc2)cc1 | 100 | 64 | 38
Cc1nc(C)c(-c2ccc(C(=O)c3ccc(Cl)cc3)cc2)c(O)c1Cl | 98 | 95 | 0
O=C(Nc1ccc(-c2csc(-c3nc4ccccc4[nH]3)c2)cc1)Nc1ccc(Cl)c(Cl)c1 | 93 | 18 | 75
CCN1CCC(N(CCCCCCc2ccc(C(F)(F)F)cc2)C(=O)Cn2c(CCc3cccc(F)c3F)cc(=O)c3ccccc32)CC1.O=C(O)C(O)C(O)C(=O)O | 88 | 82 | 32
CCOc1ccc(C(Cc2ccccc2)NC(=O)c2cccnc2)cc1OCC (centres undefined) | 100 | 98 | 0
COc1ccc(CNc2ccnc(-n3cnc4cc(C)c(C)cc43)n2)cc1Cl.O=C(O)C(F)(F)F | 100 | 100 | 6
CCCCOc1ccc(/C=C/c2ccc(-c3c(C)[nH]c(C)c(Cl)c3=O)s2)cc1 | 97 | 96 | 0
Cc1nc(C)c(CC(=O)Nc2ccc(-c3cccc(-c4nc5cc(C(F)(F)F)ccc5[nH]4)c3)cc2)s1 | 86 | 4 | 67
O=C(c1cccc(-c2cccc(-c3nc4cc(F)ccc4[nH]3)c2)c1)N1CCCCC1CN1CCC(O)C1 (centres undefined) | 90 | 100 | 36
COc1ccc(CCN(C)CCCOc2ccc(NC(=O)COc3cccc4sc5ccccc5c(=O)c34)cc2)cc1OC | 94 | 90 | 99
Cc1ccc2nc(N/C(N)=N/C(=O)NC3CCCCC3)nc(C)c2c1 | 99 | 94 | 8
